This is part of a sample that, as a whole, favours compounds with a hit. Of some 79,000 tested, about 15% had one in any assay. Active and inactive are the calls of the source. Cut-off read from the data, not from the text of the source: active = growth inhibition above about 70%; inactive = the rest.
Legend:
[1] = NCI Yeast Anticancer Drug Screen. Data for the rad50 strain (AID 155);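 note: 0% = growth of vehicle-only cultures of the same strain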; details: S. cerevisiae rad50 strain growth inhibition; at 50.0 µM; active compounds read high
Procedure, shortened: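 Inhibition values express reduced yeast growth in compound-treated cultures relative to vehicle-treated controls.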

[2] = NCI Yeast Anticancer Drug Screen. Data for the mec2-1 strain (AID 157); details: S. cerevisiae mec2-1 strain, at 50.0 µM, active compounds read high
Procedure, shortened: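 Using mec2-1 yeast: add compound, measure growth, express inhibition versus vehicle-treated cultures.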

[3] = NCI Yeast Anticancer Drug Screen. Data for the sgs1 mgt1 strain (AID 161);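 note: 0% = growth of cultures given vehicle only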; details: S. cerevisiae sgs1 mgt1 strain, at 50.0 µM, active compounds read high
Procedure, shortened: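 Compounds are added to genetically altered yeast, and growth is compared with cultures given vehicle alone to give percent inhibition.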

[4] = NCI Yeast Anticancer Drug Screen. Data for the cln2 rad14 strain (AID 165);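 note: 0% = growth equal to vehicle treated cultures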; details: S. cerevisiae cln2 rad14 strain, at 50.0 µM, active compounds read high
Procedure, shortened: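 Yeast strain cln2 rad14, bearing defects in cell cycle control and DNA repair, serves as the test system; values reflect growth inhibition compared with vehicle.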

[5] = NCI Yeast Anticancer Drug Screen. Data for the bub3 strain (AID 167); details: S. cerevisiae bub3 mutant strain, at 50.0 µM, active compounds read high
Procedure, shortened: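 Steps: expose the mutant yeast strain to compound; grow alongside vehicle-treated cultures; measure growth; express inhibition against the vehicle cultures.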

[6] = NCI Yeast Anticancer Drug Screen. Data for the mlh1 rad18 strain (AID 175); details: S. cerevisiae mlh1 rad18 strain growth inhibition; at 50.0 µM; active compounds read high
Procedure, shortened: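 Steps: expose repair-defective yeast to compound; measure growth; express inhibition against vehicle-treated controls.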

Measured: growth inhibition

CC(=O)Cn1c(=O)oc2ccccc2c1=O
inactive: [1] 22.6% | [2] -9% | [3] -10.7% | [4] 49.5% | [5] 17.9% | [6] 10.1%

CC(=O)NC1c2ccccc2CCC1OC(C)=O (stereo not given)
inactive: [1] -16.4% | [2] -8.05% | [3] 22.9% | [4] -1.8% | [5] -8.55% | [6] -34.8%

COc1ccc(C(=O)Nc2ccccc2C#N)cc1
inactive: [1] -0.15% | [2] -4.5% | [3] -9.25% | [4] -1.25% | [5] 1.55% | [6] -3.8%

O=C(CC(O)(CCc1ccccc1)c1ccccc1)N1CCC(O)(c2ccccc2)CC1 (stereo not given)
active: [1] 97.2% | [2] 98.5% | [3] 98.2% | [4] 97.6% | [5] 97.8% | [6] 98.2%

O=C(O)c1cc(C2CC2)nc2ccc(Br)cc12
inactive: [1] 13.6% | [2] 1.7% | [3] 2.2% | [4] 6.55% | [5] -5.6% | [6] 19.8%

CC(=O)OCC1OC(n2cnc3c(=S)nc[nH]c32)C(OC(C)=O)C1N(C)C(C)=S (stereo not given)
inactive: [1] 38.5% | [2] -4% | [3] 37.6% | [4] 9.85% | [5] 1.25% | [6] 12.6%

CCOC(=O)[C@H](C)OC(=O)[C@@](C)(NC(=O)c1ccccc1C(=O)OC)[C@@H]1NC=C(C(=O)OC)CS1
inactive: [1] -2.15% | [2] 26.9% | [3] 11.2% | [4] 14.4% | [5] 29% | [6] 5.8%

COC(=O)c1cc(C(=O)OC)c(C/C(=N/Nc2ccc([N+](=O)[O-])cc2[N+](=O)[O-])C(=O)Nc2cccc(C(F)(F)F)c2)nc1C/C(=N/Nc1ccc([N+](=O)[O-])cc1[N+](=O)[O-])C(=O)Nc1cccc(C(F)(F)F)c1
inactive: [1] 57% | [2] -5.95% | [3] 1.15% | [4] 25.4% | [5] 37.9% | [6] 59.8%

CCOc1cccc(-c2ccccc2)c1
inactive: [1] 18.3% | [2] 17.6% | [3] 16.9% | [4] 9.35% | [5] 1.1% | [6] -0.35%

C[C@@H]1C(=O)CC2(O)[C@@]13C[C@@H](OC(=O)[C@@H]3O)[C@@H](C)[C@@]21COC1=O (stereo not given in full)
inactive: [1] 13.8% | [2] 14.2% | [3] -20.6% | [4] -6.65% | [5] -28.1% | [6] -47.1%

C/C(=N/Nc1ccc([N+](=O)[O-])cc1[N+](=O)[O-])C(C)(C)C
inactive: [1] -3.05% | [2] -13.2% | [3] 0.35% | [4] 3.15% | [5] -8.75% | [6] -13.2%

COCC(=O)c1ccccc1
inactive: [1] 14.3% | [2] 1.7% | [3] 5.3% | [4] 6% | [5] -0.65% | [6] 32.9%

CCCCOC(=O)CCCCCCC/C=C/C1C=CC(CCCC)C(C#N)C1C#N (stereo not given)
inactive: [1] 1% | [2] -5.95% | [3] -25.1% | [4] -6.05% | [5] -4.3% | [6] -13.3%

CCN(CCO)C(=O)C1(c2ccccc2)CCCCC1
inactive: [1] 11.8% | [2] -9.7% | [3] 9.35% | [4] 28% | [5] 18.4% | [6] -1.4%

CCCCCCCC[N+](C)([O-])CCCCCC[N+](C)([O-])CCCCCCCC (stereo not given)
active: [6] 76.2%
inactive: [1] 63.6% | [2] 25.2% | [3] 69.8% | [4] 66.8% | [5] 5.85%

COc1cc(NC=C2C(=O)OC(C)(C)OC2=O)c(OC)c(C)c1OC
inactive: [1] 1.25% | [2] -27.1% | [3] -10.1% | [4] 0.5% | [5] -22.9% | [6] 4.15%

CC(=O)Nc1cccc2c1C(=O)c1c(c(O)c3ccccc3c1O)C2=O
inactive: [1] 24.9% | [2] -9.85% | [3] -12.8% | [4] -9.3% | [5] -8.4% | [6] -1.85%

CCCCCCCCCCCOCCC1C(C(C)OCCN2CCCC2)OC2OC(C)(C)OC21 (stereo not given)
active: [1] 91.5% | [2] 92.8% | [3] 90.5% | [4] 90.4% | [5] 88.2% | [6] 89%

CC(=O)CC(=O)Nc1ccc(Cc2ccc(NC(C)=O)cc2)cc1
inactive: [1] 8.3% | [2] 9.8% | [3] 10% | [4] 5.55% | [5] 2.8% | [6] 21.8%

CC12O[C@H](c3ccccc3)[C@H](c3ccccc3)N1C(=O)C1(C(=O)OCc3ccccc3)CC12 (stereo not given in full)
inactive: [1] 11.3% | [2] -7.35% | [3] 6.4% | [4] 2.15% | [5] -7.05% | [6] -3.45%
